Screens as filed in PubChem.
Shown are actives, neighbours in structure and some others; about 11% of the full set was active somewhere.
Pf growth 48h: P. falciparum growth inhibition at 48 hours (one generation). P. falciparum luciferase growth in erythrocytes, 48 h. Potency, µM (highest dose often 28.7 µM), without a hit: at the top dose activity change, negative = inhibition, actives largely listed as inhibitors. 5.9% of 310,000 active. AID 504832; note: % is set by controls: 0 for no effect and ±100 for the full control effect
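Parasite viability was followed by luminescence of a genomically integrated firefly luciferase. Cultures held 0.1% parasitemia at 2% hematocrit (final), incubated under 5% CO2 at 37 C.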
HCV inh: inhibitors of hepatitis C virus infection; Huh7.5.1 HCVcc-Cre infection, luciferase reporter, 44 h; Potency, µM (series often up to 41.8 µM), inactives show at the highest dose activity change, negative = inhibition, hits mostly inhibitors; 3.4% of 340,000 active; note: % is set by controls: 0 for no effect and ±100 for the full control effect
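Infectious HCV cell culture screen: compound-treated cells (1,000/well, pre-plated 4 h) are infected with HCVcc-Cre at roughly 0.5 moi and grown 44 h. Infection is quantified by luciferase signal after 15 min substrate incubation at room temperature.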
NS1 function inh: blocks influenza NS1 protein function | Potency, µM (doses to about 46.1 µM), for inactives: top-dose activity, positive = more growth | 0.4% of 270,000 active; calls by dose curve; note: actives are rising curves; nearly all actives have a fitted effect of over 50% in size
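S. cerevisiae expressing influenza A NS1, grown in glucose, washed, then diluted 1:100 into pH 6.0 -URA galactose medium with 23 nl compound. Growth recovery read as OD600; NS1-free strain serves as control.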
Pf growth 96h: inhibits malaria parasite growth, 96 h. P. falciparum luciferase reporter growth, 96 h. Potency, µM (titrated, usually from 28.7 µM), for inactives: at the highest dose activity change, negative = inhibition, most hits filed as inhibitors. 6.9% of 320,000 active. AID 504834; note: % is set by controls: 0 for no effect and ±100 for the full control effect
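Infected RBCs, 2% Hct / 0.05% parasitemia final; luciferase-reporter P. falciparum; cpd 96 h, 37 C, 5% CO2; luciferase detection reagent; luminescence.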
VACV Venus inh: inhibitors of vaccinia virus (Venus reporter). Vaccinia virus Venus reporter expression, fluorescence. 0.46% of 330,000 active. Potency, µM (doses to about 36.5 µM), for inactives: at the highest dose activity change, negative = inhibition, actives largely listed as inhibitors; calls by dose curve; tested in A549 cells; note: % is set by controls: 0 for no effect and ±100 for the full control effect; nearly all actives have a fitted effect of over 30% in size
Vaccinia mCherry: inhibitors of vaccinia virus infection (mCherry reporter signal) | Vaccinia virus mCherry reporter infection, fluorescence | Potency, µM (top dose mostly 36.5 µM), without a hit: at the top dose activity change, negative = inhibition, most hits filed as inhibitors | 0.63% of 310,000 active; calls by dose curve; tested in A549 cells; note: % is set by controls: 0 for no effect and ±100 for the full control effect; nearly all actives have a fitted effect of over 35% in size
* hit, by the source's call. Unless noted, calls come from the whole dose curve; as a rule, active = well fitted inhibition curve with a large enough effect; inconclusive = small, poorly fitted or top-dose-only effect, or another doubt; inactive = no such curve, though single readings can be large or run the other way. Potency is the fitted concentration of half-maximal effect.

What do the screens show for `CN(CCO)c1ccc2c(c1)OC[C@H](Cc1ccccc1)NS2(=O)=O`?
VACV Venus inh: -5%; Vaccinia mCherry: 27%

What do the screens show for `CCOc1ccccc1C(=O)Nc1cc(OC)ccc1OC`?
Pf growth 48h: -30%; HCV inh: inconclusive; NS1 function inh: -63%; Pf growth 96h: inconclusive; VACV Venus inh: -15%; Vaccinia mCherry: -5%

How did CCOc1ccc(C(=O)NC(=S)NCc2cccnc2)cc1 do in these assays?
Pf growth 48h: 30%; HCV inh: 17%; NS1 function inh: -6%; Pf growth 96h: 10µM*; VACV Venus inh: -8%; Vaccinia mCherry: -12%

How did CCCCCCCCCCCCCCCC[N+](C)(C)Cc1ccccc1 do in these assays?
Pf growth 48h: 1.7µM*; Pf growth 96h: 3µM*

How did CCc1ccc(C2c3[nH]c4ccccc4c3CCN2C(=O)CN2CCN(CC)CC2)cc1 (configuration not stated) do in these assays?
Pf growth 48h: 10µM*; HCV inh: inconclusive; NS1 function inh: 3%; Pf growth 96h: inconclusive; VACV Venus inh: -29%; Vaccinia mCherry: inconclusive

Results for COc1cc(CN(C2CCCCC2C)S(=O)(=O)c2ccc(S(=O)(=O)NC3CC3)cc2)cc(OC)c1OC (configuration not stated) ?
Pf growth 48h: 8.3µM*; HCV inh: -6%; NS1 function inh: 26%; Pf growth 96h: -22%; VACV Venus inh: -25%; Vaccinia mCherry: inconclusive

What do the screens show for `O=C(Cc1ccc(Br)cc1)OCC(=O)c1ccc2c(c1)OCCO2`?
Pf growth 48h: 13%; HCV inh: 12%; NS1 function inh: -10%; Pf growth 96h: 14%; VACV Venus inh: -2%; Vaccinia mCherry: -7%

How did Cc1[nH]c(=S)c(C#N)c(C)c1C(=O)Nc1ccccc1 do in these assays?
HCV inh: 3%; NS1 function inh: 8%; Pf growth 96h: 1%; VACV Venus inh: inconclusive

Results for COc1ccc(C(=O)/C=C/c2ccc(OC(=O)c3cc(OC)c(OC)c(OC)c3)cc2)cc1 ?
Pf growth 48h: 2.9µM*; HCV inh: inconclusive; NS1 function inh: 20%; Pf growth 96h: 4.7µM*; VACV Venus inh: -7%; Vaccinia mCherry: -9%

How did C[C@H]1CN([C@@H](C)CO)C(=O)c2cc(NC(=O)Cc3ccccc3)ccc2O[C@H]1CN(C)Cc1ccccc1 do in these assays?
HCV inh: 6%; VACV Venus inh: -20%; Vaccinia mCherry: -14%

What do the screens show for `CC(C)=CCC/C(C)=C/CC/C(C)=C/CC/C(C)=C/CC1=C(C)C(=O)c2ccccc2C1=O`?
Pf growth 48h: 12µM*; HCV inh: -24%; NS1 function inh: 5%; Pf growth 96h: 5.2µM*; VACV Venus inh: -11%; Vaccinia mCherry: -13%

Results for CC(/C=C\C=C\c1ccccc1)=N\NC(=O)c1cncc(Br)c1 ?
Pf growth 48h: inconclusive; HCV inh: -11%; Pf growth 96h: 0.93µM*; VACV Venus inh: 1%; Vaccinia mCherry: -18%

How did CCOC(=O)c1c(NC(=O)c2cc3nc(-c4ccc(OC)cc4)cc(C(F)(F)F)n3n2)sc2c1CCC(C)C2 (configuration not stated) do in these assays?
VACV Venus inh: -9%; Vaccinia mCherry: -13%

What do the screens show for `CCOC(=O)c1sc(NC(=O)c2ccccc2OCC)nc1C`?
Pf growth 48h: -7%; HCV inh: -5%; Pf growth 96h: 6%; VACV Venus inh: -8%; Vaccinia mCherry: inactive

What do the screens show for `Cc1ccc(CNC(=O)[C@H](C)NC(=O)C2CCN(C(=O)[C@@H](N)CC(C)C)CC2)cc1`?
Pf growth 48h: 73%; HCV inh: 22%; NS1 function inh: 12%; Pf growth 96h: -17%; VACV Venus inh: -11%; Vaccinia mCherry: -9%

What do the screens show for `CCC1CCCCN1C(=O)C1CC(c2cc(Cl)c(OC)cc2OC)=NO1` (configuration not stated)?
Pf growth 48h: inconclusive; HCV inh: 3%; NS1 function inh: -38%; VACV Venus inh: -8%; Vaccinia mCherry: -9%

How did Cc1ccc(C(=O)c2cc([N+](=O)[O-])ccc2N2CCCCC2)cc1 do in these assays?
Pf growth 48h: inconclusive; HCV inh: -13%; NS1 function inh: 4%; Pf growth 96h: 35%; VACV Venus inh: inconclusive; Vaccinia mCherry: inconclusive

How did Cc1nc(N2CCN(Cc3nc4ccccc4[nH]3)CC2)c2oc3ccccc3c2n1 do in these assays?
Pf growth 48h: inconclusive; HCV inh: inconclusive; NS1 function inh: -94%; Pf growth 96h: 5.9µM*; VACV Venus inh: -28%; Vaccinia mCherry: -22%
